# About 79,000 compounds went through this panel and 15% of them were active in at least one assay; those are over-represented in the sample as a whole. Unmarked numbers belong to inactive results. Activity calls are given as the source filed them. No stated cut-off is given here; in the data, active means growth inhibition above about 70%; inactive means the rest.
# What was measured:
# [1] = NCI Yeast Anticancer Drug Screen. Data for the rad50 strain (AID 155);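 further: 0% = growth of vehicle-only cultures of the same strain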; conditions: S. cerevisiae rad50 strain growth inhibition, active compounds read high
# Method in brief: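 Cells are treated with compound, grown, and their growth is then scored against vehicle-only cultures of the same repair-deficient yeast strain.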
# [2] = NCI Yeast Anticancer Drug Screen. Data for the mec2-1 strain (AID 157); conditions: S. cerevisiae mec2-1 strain, active compounds read high
# Method in brief: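 Readout is yeast growth inhibition, normalised to vehicle-treated controls, in the mec2-1 strain exposed to compound.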
# [3] = NCI Yeast Anticancer Drug Screen. Data for the sgs1 mgt1 strain (AID 161);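 further: 0% = growth of cultures given vehicle only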; conditions: S. cerevisiae sgs1 mgt1 strain, active compounds read high
# Method in brief: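 Compounds are added to genetically altered yeast, and growth is compared with cultures given vehicle alone to give percent inhibition.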
# [4] = NCI Yeast Anticancer Drug Screen. Data for the cln2 rad14 strain (AID 165);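 further: 0% = growth equal to vehicle treated cultures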; conditions: S. cerevisiae cln2 rad14 strain, active compounds read high
# Method in brief: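 Relative to vehicle controls, growth inhibition of compound-treated cln2 rad14 yeast was recorded.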
# [5] = NCI Yeast Anticancer Drug Screen. Data for the bub3 strain (AID 167); conditions: S. cerevisiae bub3 mutant strain, active compounds read high
# Method in brief: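 Part of a panel of yeast mutants defective in DNA damage repair or cell cycle regulation. Each strain is grown with compound, and inhibition is calculated relative to solvent-treated cultures.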
# [6] = NCI Yeast Anticancer Drug Screen. Data for the mlh1 rad18 strain (AID 175); conditions: S. cerevisiae mlh1 rad18 strain growth inhibition, active compounds read high
# Method in brief: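 Test agents were incubated with a yeast strain of defined genotype (DNA damage repair defect). Inhibition of growth was derived by comparison with vehicle-exposed cultures.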
# [7] = at 5.0 µM (retest, dose inferred, filed as 0.5)
# [8] = at 50.0 µM (retest, dose inferred, filed as 5.0)
SMILES,"growth inhibition [1, 7]","growth inhibition [1, 8]",growth inhibition ([1]; at 50.0 µM),"growth inhibition [2, 7]","growth inhibition [2, 8]",growth inhibition ([2]; at 50.0 µM),"growth inhibition [3, 7]","growth inhibition [3, 8]",growth inhibition ([3]; at 50.0 µM),"growth inhibition [4, 7]","growth inhibition [4, 8]",growth inhibition ([4]; at 50.0 µM),"growth inhibition [5, 7]","growth inhibition [5, 8]",growth inhibition ([5]; at 50.0 µM),"growth inhibition [6, 7]","growth inhibition [6, 8]",growth inhibition ([6]; at 50.0 µM)
CNc1ccc(F)cc1SSc1cc(F)ccc1NC,97% (active),98% (active),99% (active),94% (active),99% (active),99.5% (active),95% (active),99% (active),99.4% (active),10%,99% (active),99% (active),38%,99% (active),99.2% (active),97% (active),99% (active),99.2% (active)
C[n+]1c(-c2ccc(/C=N/Nc3ccnc(N/N=C/c4ccc(-c5cn6ccccc6[n+]5C)cc4)n3)cc2)cn2ccccc21,99% (active),99% (active),99.3% (active),100% (active),99% (active),99.5% (active),99% (active),99% (active),99.2% (active),98% (active),99% (active),99.3% (active),99% (active),99% (active),99.4% (active),99% (active),99% (active),99.2% (active)
CC(C)c1ccc2c(c1)CCC1C(C)(CN)CCCC21C (configuration not stated),27%,100% (active),99.2% (active),0%,100% (active),99.6% (active),35%,100% (active),99.5% (active),-6%,99% (active),98.7% (active),10%,100% (active),99.3% (active),32%,100% (active),99.1% (active)
Cc1cc(Cc2ccccc2Cl)ccc1O,-3%,99% (active),99.2% (active),-9%,100% (active),99.6% (active),-3%,99% (active),99.5% (active),-17%,99% (active),99% (active),-6%,98% (active),99.4% (active),-4%,100% (active),95.5% (active)
CCCCCCCCCCCCCCCCCC1=NCCN1,6%,98% (active),54%,-4%,98% (active),99.3% (active),1%,98% (active),42%,1%,99% (active),98% (active),8%,98% (active),99.3% (active),-1%,97% (active),99.2% (active)
CCOC(=O)c1ccc(O)c(C=O)c1,-103%,90% (active),99.2% (active),-29%,98% (active),99.6% (active),-35%,98% (active),99.3% (active),-28%,98% (active),99% (active),-49%,98% (active),98.6% (active),-83%,98% (active),99.5% (active)
CN(C)N=Nc1ccc(NC(N)=O)cc1,33%,78% (active),43.8%,16%,43%,65.3%,38%,45%,12.6%,38%,51%,23.3%,42%,50%,67.7%,25%,58%,81.2% (active)
CCCCCCCCCCCCCCCC[N+](C)(C)CC(=O)O,6%,92% (active),-12.2%,7%,98% (active),1.2%,19%,97% (active),-1.4%,2%,94% (active),88.4% (active),0%,96% (active),99% (active),5%,97% (active),7.85%
CN1C(/C=C/c2ccc(O)c3ncccc23)CCC2CCCC(O)C21 (configuration not stated),1%,94% (active),95% (active),26%,95% (active),89.6% (active),9%,94% (active),92.2% (active),-12%,91% (active),85.2% (active),8%,96% (active),92.8% (active),14%,96% (active),95.4% (active)
OC1(c2ccccc2)CCN(c2c3ccccc3nc3ccccc23)CC1,0%,63%,98.9% (active),3%,75% (active),99.5% (active),6%,75% (active),97.6% (active),5%,30%,99% (active),0%,58%,99.3% (active),-2%,68%,99.4% (active)
Cc1ccc(N2C(N)=C(C#N)C(C#N)(C#N)C2c2ccccc2)cc1 (configuration not stated),22%,70% (active),31.1%,26%,82% (active),38.1%,20%,51%,55%,14%,41%,24.4%,25%,50%,64.7%,25%,88% (active),90.5% (active)
O=C1c2ccccc2C(=O)c2c(/C=C\N3CCCCC3)ccnc21,40%,86% (active),87.7% (active),27%,60%,92.4% (active),40%,99% (active),92.6% (active),38%,95% (active),90.7% (active),48%,98% (active),92.3% (active),37%,84% (active),90.6% (active)
Nc1ccc(SC23CC4CC(CC(C4)C2)C3)cc1,1%,74% (active),94.1% (active),0%,42%,94.4% (active),9%,78% (active),96% (active),-69%,61%,95.1% (active),40%,33%,95.7% (active),10%,91% (active),89.2% (active)
Cc1ccc(N=C2SC(=S)N(CCC[N+](C)(C)C)C2=Nc2ccc(C)cc2)cc1,-5%,99% (active),99.2% (active),-18%,100% (active),99.5% (active),-10%,99% (active),99.5% (active),12%,99% (active),99.5% (active),-4%,99% (active),99.4% (active),3%,100% (active),99.4% (active)
O=[N+]([O-])/C=C/c1cc2ccccc2[nH]1,6%,99% (active),99.5% (active),-6%,100% (active),99.5% (active),9%,99% (active),99.4% (active),11%,99% (active),96.5% (active),-8%,100% (active),99.5% (active),16%,99% (active),99.2% (active)
O=C(NC(=Nc1ccccc1)SCCSC(=Nc1ccccc1)NC(=O)c1ccccc1)c1ccccc1,0%,0%,85.6% (active),18%,18%,79.9% (active),10%,10%,86.2% (active),5%,5%,84.5% (active),-3%,-3%,88% (active),1%,1%,78% (active)
CCCCc1c2c(nc3c1CC/C(=C\c1ccccc1)C3=O)CCCC2,-23%,97% (active),65.8%,-7%,98% (active),48.5%,-11%,97% (active),69.6%,-1%,97% (active),38%,-1%,98% (active),54%,-19%,97% (active),49.7%
CC(C)=CC(=O)OC(CCCc1ccccc1)c1ccc2c(c1)OCO2 (configuration not stated),5%,-5%,-4.6%,7%,-16%,-13.2%,-6%,9%,-4.75%,0%,3%,0.35%,35%,33%,50%,2%,14%,-8.25%
CC(C(=O)c1ccc(Cl)cc1)C1OC(=O)C(Cl)=C1Cl (configuration not stated),43%,54%,90.8% (active),37%,51%,93.4% (active),43%,70% (active),92.9% (active),32%,43%,87.7% (active),40%,72% (active),91.5% (active),56%,71% (active),91.7% (active)

# Source: PubChem BioAssay (NCI)
